Hits are enriched below; roughly 2.9% of the tested compounds scored in any of these assays.
Bim-Mcl-1: human Bim-Mcl-1 interaction inhibition; AID 1009; inhibition, % at 10 µM; Bead-based flow cytometry, Bim peptide-Mcl-1 binding; hit rate 0.1% among 190,000; in the data active = inhibition above about 40%
Mcl1 Bid PPI: Mcl-1/Bid interaction inhibition; hit rate 0.97% among 220,000; inhibition, % at 21.7 µM; TR-FRET Mcl-1/Bid-Dy647 peptide binding, 1536-well;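 active = compounds that cut the binding signal by more than half at the single screening dose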;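 also: His-tagged Mcl-1 with europium anti-His antibody binding Bid BH3 peptide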
Hck-Nef inh: blocks Nef-activated human Hck kinase; P08631; hit rate 0.68% among 220,000; Recombinant Hck-YEEI plus Nef, Z-Lyte FRET kinase assay; inhibition, % at 20 µM;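 active = Hck-Nef kinase inhibition above about 50%, limit read from the data; inactive = inhibition below that limit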
Target sequence (P08631 whole entry, looked up): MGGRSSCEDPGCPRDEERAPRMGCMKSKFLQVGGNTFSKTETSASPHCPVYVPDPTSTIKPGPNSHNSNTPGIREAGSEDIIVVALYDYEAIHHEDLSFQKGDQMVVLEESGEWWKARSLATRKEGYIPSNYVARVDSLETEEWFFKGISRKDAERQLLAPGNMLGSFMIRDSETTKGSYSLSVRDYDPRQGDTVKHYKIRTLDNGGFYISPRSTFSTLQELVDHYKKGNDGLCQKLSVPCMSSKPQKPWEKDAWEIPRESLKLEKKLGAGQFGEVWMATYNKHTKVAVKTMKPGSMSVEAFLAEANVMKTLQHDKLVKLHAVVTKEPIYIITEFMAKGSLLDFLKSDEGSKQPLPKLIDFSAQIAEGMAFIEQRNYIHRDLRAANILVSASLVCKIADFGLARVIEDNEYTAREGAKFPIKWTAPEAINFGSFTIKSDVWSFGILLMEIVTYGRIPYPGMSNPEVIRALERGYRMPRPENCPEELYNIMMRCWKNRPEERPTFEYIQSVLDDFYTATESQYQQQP
Pf gametocyte: inhibitors of late stage P. falciparum gametocyte viability; P. falciparum stage V gametocytes, ATP luminescence, 24 h; inhibition, % at 10.9 µM; hit rate 0.065% among 150,000; AID 743093;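 active = inhibition above the mean plus 3 SD of compounds within the control limits, set per campaign, cut at about 38% in these data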
Mcl1 Noxa PPI: Mcl-1/Noxa interaction inhibition. Q07820. TR-FRET Mcl-1/Noxa peptide binding, 2 h. inhibition, % at 21.7 µM. hit rate 1.5% among 220,000. AID 1022;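 active = compounds that cut the protein-peptide binding signal by more than 50% relative to plate controls in a single-dose test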;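 also: His-tagged Mcl-1 with rhodamine Noxa BH3 peptide and terbium anti-His antibody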
14-3-3 Bad inh: disrupts binding of bovine 14-3-3 zeta to phospho-Bad peptide; P63103; hit rate 0.71% among 220,000; inhibition, % at 21.7 µM; TR-FRET 14-3-3zeta/Dy647-pBad peptide displacement, 1 h;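 active = inhibition above about 70%, limit read from the data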
Hits are given with their value; [ ] = another dose, or the depositor's remark.

`CCOCCCNC(=S)N(CCN(C)C)Cc1cc2cc3c(cc2[nH]c1=O)OCCO3` gave Pf gametocyte inactive.
`Cc1nc(N2CCN(C)CC2)[nH]c(=O)c1Cc1cccc2ccccc12` gave Bim-Mcl-1 inactive, Mcl1 Bid PPI inactive, Hck-Nef inh inactive, Mcl1 Noxa PPI inactive and 14-3-3 Bad inh inactive.
For O=C(Cn1nc(C(F)(F)F)c2c1CCCC2)NCc1ccco1 the results were Bim-Mcl-1 inactive, Mcl1 Bid PPI 98, Hck-Nef inh inactive, Pf gametocyte inactive, Mcl1 Noxa PPI inactive and 14-3-3 Bad inh inactive.
`CC(=O)Nc1ccc(S(=O)(=O)NCC(CCC(=O)O)C(F)(F)F)cc1` (centres undefined) gave Bim-Mcl-1 inactive, Mcl1 Bid PPI inactive, Hck-Nef inh inactive, Pf gametocyte inactive, Mcl1 Noxa PPI 60.0 and 14-3-3 Bad inh inactive.
Screening O=C(CSc1nc(-c2ccccc2)cc(C(F)(F)F)n1)N1CCOCC1 returned Bim-Mcl-1 inactive, Mcl1 Bid PPI 77, Hck-Nef inh inactive, Pf gametocyte inactive, Mcl1 Noxa PPI inactive and 14-3-3 Bad inh inactive.
CN(C)c1nc2ccccc2c(N)c1-c1ccccc1 was read as Bim-Mcl-1 inactive, Mcl1 Bid PPI inactive, Hck-Nef inh inactive, Mcl1 Noxa PPI inactive and 14-3-3 Bad inh 77.
O=C(O)c1ccc(-c2ccc(/C=N/Nc3ccc([N+](=O)[O-])cc3)o2)cc1 was read as Mcl1 Bid PPI inactive, Hck-Nef inh inactive, Pf gametocyte inactive, Mcl1 Noxa PPI 62 and 14-3-3 Bad inh inactive.
Screening CCn1c(=NC(=O)COc2ccccc2)sc2cccc(F)c21 returned Mcl1 Bid PPI inactive, Hck-Nef inh inactive, Pf gametocyte inactive, Mcl1 Noxa PPI inactive and 14-3-3 Bad inh inactive.
O=C(Nn1cnnc1)c1ccccc1CCc1ccccc1 was read as Bim-Mcl-1 inactive, Mcl1 Bid PPI 97, Hck-Nef inh inactive, Mcl1 Noxa PPI inactive and 14-3-3 Bad inh inactive.
Cc1ccc(C2=N/C(=C\N(C)C)C(=O)O2)cc1 was read as Bim-Mcl-1 inactive, Mcl1 Bid PPI inactive, Hck-Nef inh inactive, Pf gametocyte inactive, Mcl1 Noxa PPI inactive and 14-3-3 Bad inh inactive.
Screening OCC1(Cc2cccc(Cl)c2)CCCN(Cc2cn[nH]c2C2CCCCC2)C1 (centres undefined) returned Bim-Mcl-1 inactive, Mcl1 Bid PPI inactive, Hck-Nef inh inactive, Pf gametocyte inactive, Mcl1 Noxa PPI inactive and 14-3-3 Bad inh inactive.
CSc1ccccc1NC(=O)CN1CCCCC1 was read as Bim-Mcl-1 inactive, Mcl1 Bid PPI inactive, Hck-Nef inh inactive, Pf gametocyte inactive, Mcl1 Noxa PPI inactive and 14-3-3 Bad inh inactive.
Screening O=C1N/C(=C/c2ccc(Br)cc2)C(O)=C1C=NCc1ccccc1 returned Bim-Mcl-1 inactive, Mcl1 Bid PPI 54, Hck-Nef inh inactive, Mcl1 Noxa PPI inactive and 14-3-3 Bad inh inactive.
CCCn1c(SCC(=O)Nc2cccc(S(=O)(=O)N3CCCC3)c2)n[nH]c1=O was read as Bim-Mcl-1 inactive, Mcl1 Bid PPI inactive, Hck-Nef inh inactive, Pf gametocyte inactive, Mcl1 Noxa PPI inactive and 14-3-3 Bad inh inactive.
For C=C(C)C(=O)Nc1cccc(C2=NOC3(C2)C[C@H](C(N)=O)N(C(=O)c2ccccc2C(=O)c2ccccc2)C3)c1 (some centres undefined) the results were Mcl1 Bid PPI inactive, Hck-Nef inh inactive, Mcl1 Noxa PPI 71.0 and 14-3-3 Bad inh inactive.
Screening Cc1nc(C)n(CC(O)COc2ccc(C(=O)c3ccccc3)cc2)n1 (centres undefined) returned Bim-Mcl-1 inactive, Mcl1 Bid PPI inactive, Hck-Nef inh inactive, Mcl1 Noxa PPI inactive and 14-3-3 Bad inh inactive.
Screening COc1ccccc1Cc1nc2ccccc2n1S(=O)(=O)c1ccc(Cl)cc1 returned Bim-Mcl-1 inactive, Mcl1 Bid PPI 59, Hck-Nef inh inactive, Mcl1 Noxa PPI inactive and 14-3-3 Bad inh inactive.
`Cc1ccc(-c2csc(NC(=O)/C=C/c3ccco3)c2C(=O)O)cc1` gave Bim-Mcl-1 inactive, Mcl1 Bid PPI inactive, Hck-Nef inh 52, Pf gametocyte inactive, Mcl1 Noxa PPI inactive and 14-3-3 Bad inh inactive.
Screening CC(=O)Nc1cccc(NC(=O)c2cc(-c3cccnc3)nc3ccc(Br)cc23)c1 returned Bim-Mcl-1 inactive, Mcl1 Bid PPI inactive, Hck-Nef inh inactive, Mcl1 Noxa PPI inactive and 14-3-3 Bad inh inactive.
`CCN(CC)c1ccc(NC(=O)c2c(OC)cccc2OC)c(C)c1` gave Bim-Mcl-1 inactive, Mcl1 Bid PPI inactive, Hck-Nef inh inactive, Mcl1 Noxa PPI inactive and 14-3-3 Bad inh inactive.
For CCOc1ccc(NC(=O)COn2nnc3ccc(S(=O)(=O)N4CCOCC4)cc32)cc1 the results were Bim-Mcl-1 inactive, Mcl1 Bid PPI inactive, Hck-Nef inh inactive, Pf gametocyte inactive, Mcl1 Noxa PPI 71 and 14-3-3 Bad inh inactive.
Screening COc1ccc(C(Nc2ccccn2)c2oc(CO)cc(=O)c2O)cc1 (centres undefined) returned Bim-Mcl-1 inactive, Mcl1 Bid PPI inactive, Hck-Nef inh inactive, Pf gametocyte inactive, Mcl1 Noxa PPI 65 and 14-3-3 Bad inh inactive.
COc1ccc2c(OC)c3ccoc3nc2c1OC was read as Bim-Mcl-1 inactive, Mcl1 Bid PPI inactive, Hck-Nef inh inactive, Mcl1 Noxa PPI inactive and 14-3-3 Bad inh inactive.
`CCN(CC)C(=O)N1CCN(C)CC1` gave Bim-Mcl-1 inactive, Mcl1 Bid PPI 58.9, Mcl1 Noxa PPI inactive and 14-3-3 Bad inh inactive.
For O=C(NCCN1CCOCC1)c1csc2c1CCCCC2 the results were Bim-Mcl-1 inactive, Mcl1 Bid PPI inactive, Hck-Nef inh inactive, Pf gametocyte inactive, Mcl1 Noxa PPI inactive and 14-3-3 Bad inh inactive.
For CC(=C\c1ccccc1)/C=C1/SC(=S)N(CCC(=O)Nc2ccccn2)C1=O the results were Bim-Mcl-1 inactive, Mcl1 Bid PPI inactive, Hck-Nef inh inactive, Mcl1 Noxa PPI inactive and 14-3-3 Bad inh inactive.
`COc1cc(NC(=S)NC(=O)C(C)C)ccc1NC(=O)c1cc2ccccc2o1` gave Bim-Mcl-1 inactive, Mcl1 Bid PPI inactive, Hck-Nef inh inactive, Pf gametocyte inactive, Mcl1 Noxa PPI inactive and 14-3-3 Bad inh inactive.
For COC(=O)c1cc2c(ccn2-c2ccc(F)cc2)n1C(C)C the results were Bim-Mcl-1 inactive, Mcl1 Bid PPI inactive, Hck-Nef inh inactive, Pf gametocyte inactive, Mcl1 Noxa PPI inactive and 14-3-3 Bad inh inactive.
For Cc1ccnc(NC(c2ccccc2O)c2oc(CO)cc(=O)c2O)c1 (centres undefined) the results were Bim-Mcl-1 inactive, Mcl1 Bid PPI inactive, Hck-Nef inh inactive, Mcl1 Noxa PPI 70 and 14-3-3 Bad inh inactive.
Screening Cc1cccc2cc(/C=N/NC(=O)CN3CCOCC3)c(Cl)nc12 returned Bim-Mcl-1 inactive, Mcl1 Bid PPI 86.9, Hck-Nef inh inactive, Mcl1 Noxa PPI inactive and 14-3-3 Bad inh inactive.
